Giardia kill: kills Giardia lamblia; Giardia lamblia trophozoite viability; activity change, % at 7.66 µM, hits read low; 340,000 compounds, 0.15% hits; in the data active means activity change below about -80%; inconclusive means between about -30% and that limit;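 further: parasites exposed to compound for two days anaerobically before the ATP read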
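Anaerobic 48 hrs incubation at 37 deg C of 100 trophozoites/well with test compounds; ATPLite 1-Step luminescence, 15-30 min RT, reports cellular ATP as viability.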
ERG Ets-DNA blk: blocks human ERG Ets domain binding to DNA; Potency, µM (series often up to 76.9 µM), hits mostly inhibitors; 370,000 compounds, 0.028% hits; AID 624246; P11308; fluorescence polarization, His-ERG Ets domain / labelled DNA; active means well fitted inhibition curve with a large enough effect in the polarisation, with a control signal flat; inconclusive means small, poorly fitted or top-dose-only effect, or effect the other way, or a change in a side signal; inactive means no such curve, though single readings can be large or run the other way; the % refers to the polarisation;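 further: polarization taken with two DNA probes labelled with fluorescein and Texas red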
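His-tagged ERG Ets domain (1 uM in the protein solution; 300mM KCl, 50mM Tris-HCl, 1mM EDTA, 1mM DTT, pH 7.5) received compound, then a probe mix of 5 nM fluorescein-DNA and 100nM Texas-615-DNA. Fluorescence polarization was read for both dyes.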
Integrin act MD: activators of alpha7 integrin expression for muscular dystrophy; alpha7betagal myoblasts, beta-gal FDG fluorescence, 48 h; AID 624291; 350,000 compounds, 0.064% hits; Potency, µM (top dose mostly 38.3 µM), most hits filed as activators; further: nearly all actives have a fitted effect of over 60% in size
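Alpha7betagal+/- myoblasts (passage 13) were plated 16-24 hr, then exposed to compounds (1:260 dilution of DMSO stock) for 48 hours at 37C. After MPER lysis, β-galactosidase reporter activity was read as FDG fluorescence (ex 480/em 540) after 30 minutes.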
Gal4-VP16 FLuc: inhibits Gal4-VP16 luciferase reporter, ROR gamma counter-screen | Potency, µM (titrated, usually from 53.6 µM), actives largely listed as inhibitors | 310,000 compounds, 3.5% hits | AID 2546 | Drosophila S2 Gal4-VP16 UAS-luciferase, luminescence, 20 h;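 further: Gal4-VP16 expression switched on by copper sulfate through the metallothionein promoter; nearly all actives have a fitted effect of over 50% in size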
RORgamma inh: ROR gamma (mouse) transcription inhibition; P51450; Drosophila S2 Gal4-RORgamma UAS-luciferase reporter, 20 h; Potency, µM (doses to about 53.6 µM), hits mostly inhibitors; 310,000 compounds, 5.4% hits; AID 2551; further: nearly all actives have a fitted effect of over 60% in size
Target sequence (P51450 whole entry, looked up, the tested form may be a part): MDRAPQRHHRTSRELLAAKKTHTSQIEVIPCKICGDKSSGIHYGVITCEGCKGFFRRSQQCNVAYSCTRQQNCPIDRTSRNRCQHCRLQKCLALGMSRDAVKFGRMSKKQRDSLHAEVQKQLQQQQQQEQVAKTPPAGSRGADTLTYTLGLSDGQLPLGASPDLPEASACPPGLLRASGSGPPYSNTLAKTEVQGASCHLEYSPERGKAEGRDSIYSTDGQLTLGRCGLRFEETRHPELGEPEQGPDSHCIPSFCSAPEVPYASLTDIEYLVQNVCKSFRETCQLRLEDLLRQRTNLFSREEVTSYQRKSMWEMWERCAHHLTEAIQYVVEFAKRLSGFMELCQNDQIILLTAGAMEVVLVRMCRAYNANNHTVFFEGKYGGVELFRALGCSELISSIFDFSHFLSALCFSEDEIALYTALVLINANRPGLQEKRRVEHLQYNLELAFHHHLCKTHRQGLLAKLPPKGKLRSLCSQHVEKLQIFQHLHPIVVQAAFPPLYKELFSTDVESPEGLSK
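Stable Schneider cell line, Gal4 DNA-binding domain fused to ROR gamma, UAS-luciferase. Cmpd 1 hr RT → CuSO4 700 uM final → 20 hr RT → luciferase reagent 10 min → luminescence.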
Large screens that a line does not name were inactive. Only a selection was taken, and hits are over-represented in it overall. Unless noted, the call rests on the fitted dose curve; in most records, active means well fitted curve in the direction sought with a large enough effect; inconclusive means small, poorly fitted or top-dose-only effect, or another doubt; inactive means no such curve, though single readings can be large; an effect the other way counts as inactive or inconclusive.

Cn1nnc(NC(=S)NC(=O)/C=C/c2ccco2)n1	none
Cc1nnc(SCC(=O)Nc2cccnc2Cl)s1	none (no result: Gal4-VP16 FLuc, RORgamma inh)
CC1(C)C/C(=N\NC(=S)Nc2ccccc2F)c2cc(O)ccc2O1	Gal4-VP16 FLuc inconclusive, RORgamma inh 3.2µM
O=C(Nc1cccc(Cl)c1)N1N=CCC1c1ccccc1 (centres undefined)	none
Cc1ccc(NC(=S)N/N=C/c2ccc([N+](=O)[O-])s2)cc1	Giardia kill inconclusive, Gal4-VP16 FLuc 15.8µM, RORgamma inh 7.08µM
CCc1cccc(C)c1NC(=S)N(CCN(C)C)Cc1cccs1	RORgamma inh 11µM
CCCn1c(SCC(=O)N2CCCC(C)C2)nnc1-c1ccccn1 (centres undefined)	none
Cn1cccc1CC(=O)N/N=C/c1cccc2ccccc12	none
CCOC(=O)c1csc(NC(=O)CCSc2ccccc2)n1	none
Cc1cc(/C=C\c2ccc3cc(N(C)C)ccc3[n+]2C)c(C)n1-c1ccccc1	Gal4-VP16 FLuc 2.8µM (no result: Integrin act MD)
S=C(Nc1ccccc1)N1CCOCCOCCN(C(=S)Nc2ccccc2)CCOCCOCC1	RORgamma inh 18µM
COc1ccc(-c2cn3nc(N4CCCC(C(=O)Nc5cc(C)ccc5C)C4)sc3n2)cc1 (centres undefined)	none (no result: Giardia kill, Integrin act MD, Gal4-VP16 FLuc, RORgamma inh)
C/C=C/C(=O)[C@@H](C)[C@@H](/C=C/C[Si](C)(C)C)c1ccccc1	Gal4-VP16 FLuc inconclusive, RORgamma inh inconclusive (no result: ERG Ets-DNA blk, Integrin act MD)
CC(C)CC(CSc1ccc(Br)cc1)N1CCN(CC(C)C)CCC1=O (centres undefined)	none (no result: ERG Ets-DNA blk, Integrin act MD)
Cc1n[nH]c(=S)n1Cc1ccccc1	none
CC(=O)c1ccc(NC(=S)Nc2ccc(Br)c(Cl)c2)cc1	none
COc1ccc2c(c1)c1c(c(=O)n(-c3ccccc3C)c(=O)n1Cc1cccc(C(F)(F)F)c1)n2C	none (no result: Giardia kill, Integrin act MD, Gal4-VP16 FLuc, RORgamma inh)
Cc1cccc(NC(=S)NCC(c2ccccc2)N(C)C)c1 (centres undefined)	Gal4-VP16 FLuc 10µM, RORgamma inh 3.16µM
Cc1ccc2oc(-c3ccc(Cl)cc3)c(O)c(=O)c2c1	none (no result: Giardia kill, Integrin act MD, Gal4-VP16 FLuc, RORgamma inh)
Cc1c(CCC(=O)N2CCC(C(=O)O)(c3ccccc3)CC2)c(=O)oc2cc3oc4c(c3cc12)CCCC4	Gal4-VP16 FLuc inconclusive, RORgamma inh 1.12µM
Cc1ccc2cccc(Oc3nnnn3-c3ccccc3)c2n1	RORgamma inh inconclusive
CCOC(=O)/C(=C\c1ccc(Cl)cc1)c1nc2sc(C)c(C)c2c(=O)[nH]1	Gal4-VP16 FLuc 11µM, RORgamma inh inconclusive
CC(C)(C)c1ccc(-c2n[nH]c(=S)n2C2CCCC2)cc1	Gal4-VP16 FLuc 4.5µM, RORgamma inh 2.5µM
Cc1nc(-c2ccc(S(=O)(=O)NCc3ccccn3)s2)cs1	Integrin act MD inconclusive, Gal4-VP16 FLuc inconclusive, RORgamma inh 10µM
Cc1ccc2c(c1)c1c(n2CC(O)Cn2c(C)nc3ccccc32)CCCC1 (centres undefined)	RORgamma inh 1.58µM
CN1CCN(C2=C(NS(=O)(=O)c3ccccc3)C(=O)c3ccccc3C2=O)CC1	Gal4-VP16 FLuc 12.6µM, RORgamma inh 11.2µM
CC1=C(C(=O)Nc2ccccc2)C(c2ccc(C)cc2)N=C(Nc2nc3ccccc3o2)N1 (centres undefined)	Gal4-VP16 FLuc 11µM, RORgamma inh inconclusive
CC(=O)Nc1ccc(/C=N/NC(N)=S)cc1	none (no result: Giardia kill, ERG Ets-DNA blk, Integrin act MD)
CCc1nc(N2CCCC(C)C2)c2oc3ccccc3c2n1 (centres undefined)	Gal4-VP16 FLuc 4µM
C/C(=N\NC(N)=O)C1(C)CCCCC1	none
Cn1cccc1CC(=O)NNC(=O)Nc1ccccc1F	none (no result: Gal4-VP16 FLuc, RORgamma inh)
CCc1nc(N2CCCCC2C(=O)O)c2oc3ccccc3c2n1 (centres undefined)	none
COc1cc(C(=O)Nc2ccccc2OCc2cc(=O)n3cc(C)sc3n2)cc(OC)c1OC	none (no result: Giardia kill, Integrin act MD, Gal4-VP16 FLuc, RORgamma inh)
CC(=O)c1cccc(NC(=S)NC(=O)c2ccc(Cl)cc2)c1	Gal4-VP16 FLuc 8.9µM, RORgamma inh 7.1µM
Cn1nc(C(=O)Nc2c(-c3ccccc3)nc3sccn23)c2ccccc2c1=O	Gal4-VP16 FLuc inconclusive, RORgamma inh 10µM
CC1CC(C)CN(C(=O)CCNC(=O)c2ccccc2Cl)C1 (centres undefined)	Gal4-VP16 FLuc inconclusive, RORgamma inh 15.8µM
CCN1CC(c2ccccc2)C(c2ccc(Cl)cc2)=N1 (centres undefined)	none
COc1cccc(/C=C/C2=CC(C)(C)NC(=S)N2)c1	Gal4-VP16 FLuc 5.01µM, RORgamma inh 1.26µM
COc1ccc(O)c(C(=O)CC(=O)c2ccccc2)c1	Gal4-VP16 FLuc 12.6µM, RORgamma inh 7.08µM (no result: Giardia kill, ERG Ets-DNA blk, Integrin act MD)
O=c1c2ccccc2sn1-c1ccccc1	Gal4-VP16 FLuc 2.8µM, RORgamma inh 3.5µM
CCC1=C2CC[C@H]3C(=O)N(CC)C(=O)[C@H]3[C@H]2[C@@]2(C)C(=O)N(CC(=O)OC)C(=O)N2C1=O	none (no result: Giardia kill, ERG Ets-DNA blk, Integrin act MD)
O=C1N/C(=N/O)S/C1=C/c1cccc([N+](=O)[O-])c1	none
C=CCNC(=O)CSc1nc2sc3c(c2c(=O)n1CCCOC)CCC3	none
COc1ccccc1N1CCN(c2nc3ccccn3c(=O)c2C=O)CC1	none
COc1cccc(OC)c1C(=O)NCCc1ccccc1	none (no result: Gal4-VP16 FLuc, RORgamma inh)
Cc1sc(NC(=S)NC(=O)c2ccccc2)c(C#N)c1C	none (no result: Gal4-VP16 FLuc, RORgamma inh)
Cc1cccc(NC(=O)CNC(=O)c2cccc(-n3cccc3)c2)c1C	none (no result: Gal4-VP16 FLuc, RORgamma inh)
O=C(NC(=S)NC(=O)c1ccccc1F)c1ccccc1F	Integrin act MD inconclusive, Gal4-VP16 FLuc 5.6µM, RORgamma inh inconclusive
Cc1ccc(NC(=O)CSc2nc3nn(-c4ccccc4)c(=O)c-3c3n2CCCCC3)cc1F	none (no result: Gal4-VP16 FLuc, RORgamma inh)
Cc1ccc(-n2c(-c3ccccc3)c[nH]c2=S)cc1	Gal4-VP16 FLuc 6.3µM, RORgamma inh 2.2µM
COc1ccc(NC(=S)Nc2ccccc2)c(OC)c1	Gal4-VP16 FLuc inconclusive, RORgamma inh 13µM
CC(C)(C)OC(=O)CNC(=O)c1[nH]cnc1C(=O)NC(c1ccccc1)c1ccccc1	Gal4-VP16 FLuc inconclusive, RORgamma inh 6.3µM
COc1ccc(O)c(/C=N/NC(=S)Nc2cccnc2)c1	RORgamma inh 6.3µM
COc1ccc(-c2nn(-c3ccccc3)cc2C2NC(=O)NC(C)=C2C(=O)OC(C)C)cc1Cl (centres undefined)	none (no result: Giardia kill, Integrin act MD, Gal4-VP16 FLuc, RORgamma inh)
Cc1ccc(S(=O)(=O)Nc2cc(-c3nn(C)c(=O)c4ccccc34)ccc2N2CCOCC2)cc1	none
Cc1nc2ccc(NS(=O)(=O)c3ccc(F)c(C)c3)cc2[nH]1	Gal4-VP16 FLuc 7.1µM, RORgamma inh inconclusive
CCN(CC)c1ccc(CNc2nc3ccccc3n2CCN2CCCCC2)cc1	Gal4-VP16 FLuc inconclusive, RORgamma inh 8.9µM
CCC(C)(C)C1CCC(=NNc2nc3ccccc3[nH]2)CC1 (centres undefined)	Giardia kill inconclusive, Gal4-VP16 FLuc inconclusive, RORgamma inh 11µM
O=C(NC(=S)NCCc1ccccc1)c1ccccc1F	Gal4-VP16 FLuc inconclusive, RORgamma inh 18µM
CC(C)(C)c1cc(C(=O)NC2CC2)n(Cc2ccc(F)cc2)n1	none
CCOC(=O)N1CCC(n2c(=S)[nH]c3cc(OC)c(OC)cc3c2=O)CC1	Gal4-VP16 FLuc 11µM, RORgamma inh inconclusive
CCCC(=O)NC(Nc1cc(C(F)(F)F)ccc1Cl)C(Cl)(Cl)Cl (centres undefined)	Gal4-VP16 FLuc 10µM, RORgamma inh inconclusive

Compound activity from PubChem.
